Inconclusive results are not listed. Calls of active or inactive are those of the source. Calls come from the whole dose curve; as a rule, active = well fitted inhibition curve with a large enough effect; inconclusive = small, poorly fitted or top-dose-only effect; inactive = flat fitted curve, though single readings scatter.
These molecules were tested on CP201 (assay: qHTS profiling for inhibitors of Plasmodium falciparum proliferation (AID 504749; note: nearly all actives have a fitted effect of over 60% in size)). Conditions: P. falciparum in erythrocytes, SYBR Green DNA, 72 h; series mostly up to 28.7 µM.
In short: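 Parasite proliferation within erythrocytes, 72 h exposure. Endpoint: SYBR Green I fluorescence after overnight lysis at room temperature. Controls: 0.29 uM artemisinin, DMSO.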
O=C1c2cccc(O)c2C(=O)c2c(O)cccc21 was tested, and the outcome was “inactive”. COc1nccnc1NS(=O)(=O)c1ccc(N)cc1 was tested, and the outcome was “inactive”. With O=C1c2ccccc2S(=O)(=O)N1CCCCN1CCN(c2ncccn2)CC1 the outcome was “inactive”. For OCC(O)CS (configuration not stated), the outcome was “inactive”. In the case of CC(CN(C)C)C(C)(O)Cc1ccc(Cl)cc1 (configuration not stated), the outcome is reported as “inactive”. Cc1cc(-n2nc3ccc(Cl)cc3n2)c(O)c(C(C)(C)C)c1 was tested, and the outcome was “inactive”. For Nc1ncnc(Nc2ccccc2)n1, the outcome was “inactive”. In the case of NC(=O)CCCCC1CCSS1 (configuration not stated), the outcome is reported as “inactive”. With CC(=O)OC[C@H]1O[C@@](COC(C)=O)(O[C@H]2O[C@H](COC(C)=O)[C@@H](OC(C)=O)[C@H](OC(C)=O)[C@H]2OC(C)=O)[C@@H](OC(C)=O)[C@@H]1OC(C)=O the outcome was “inactive”. For O=C(c1ccccc1)C(O)c1ccccc1 (configuration not stated), the outcome was “inactive”. For CC(C)=CCC/C(C)=C/CO, the outcome was “inactive”. For CCOC(=O)[C@H](CCc1ccccc1)N[C@@H](C)C(=O)N1CCC[C@H]1C(=O)O, the outcome was “inactive”. For NCc1ccc(S(N)(=O)=O)cc1, the outcome was “inactive”. Cc1cc(OI)c(C(C)C)cc1-c1cc(C(C)C)c(OI)cc1C was tested, and the outcome was “inactive”. For O=C1CC[C@@H](C(=O)O)N1, the outcome was “inactive”. In the case of Cc1c(NC(=O)c2cccnc2)c(=O)n(-c2ccccc2)n1C, the outcome is reported as “inactive”. CCCCCCCCCCC(CO)CCCCCCCC (configuration not stated) was tested, and the outcome was “inactive”. For O=C1c2ccccc2C(=O)C1c1ccc(Br)cc1, the outcome was “inactive”. For CCCCCCCC(=O)OCC(COC(=O)CCCCCCC)OC(=O)CCCCCCC, the outcome was “inactive”. CCCCCC(C)N (configuration not stated) was tested, and the outcome was “inactive”. With CC(=O)N[C@@H](Cc1ccc(O)cc1)C(=O)O the outcome was “inactive”. With CC(=O)Oc1cccc(O)c1 the outcome was “inactive”. With Cc1onc(-c2ccccc2)c1-c1ccc(S(N)(=O)=O)cc1 the outcome was “inactive”. O=C1C(c2[nH]c3ccccc3c2O)=Nc2ccccc21 was tested, and the outcome was “inactive”. For Cc1c(I)c(=O)n(-c2ccccc2)n1C, the outcome was “inactive”. In the case of CN(C(=O)c1c(O)c2ccccc2n(C)c1=O)c1ccccc1, the outcome is reported as “inactive”. C[C@H]1COc2c(C3(N)CC3)c(F)cc3c(=O)c(C(=O)O)cn1c23 was tested, and the outcome was “inactive”. CC(=O)SC[C@@H](Cc1ccccc1)C(=O)NCC(=O)OCc1ccccc1 was tested, and the outcome was “inactive”. For O=C(O)CCCCC1CCSS1 (configuration not stated), the outcome was “inactive”. For CCN1CC(CCN2CCOCC2)C(c2ccccc2)(c2ccccc2)C1=O (configuration not stated), the outcome was “inactive”. In the case of Cc1cc(C)c(NC(=O)CN(CC(=O)O)CC(=O)O)c(C)c1Br, the outcome is reported as “inactive”. With CN(C/C=C/C#CC(C)(C)C)Cc1cccc2ccccc12 the outcome was “inactive”.

— PubChem BioAssay (NCATS)
